# Shown are actives, neighbours in structure and some others; about 4.6% of the full set was active somewhere.
# TRHR enhancer – TRH receptor (human) allosteric enhancement; P34981; TRHR cells, fluo-8 calcium fluorescence, EC20 TRH enhancement; enhancement, % at 2 µM; actives 0.66% (n = 360,000); AID 493056; in the data active = enhancement above about 30%; note: 0% is about no effect
#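 Enhancer read-out: after compound pinning and an initial kinetic agonist-mode read, an EC20 of TRH (10 nM final) was injected and fluo-8 calcium signal (Ex 480/Em 530) followed at 1 s/cycle for 100 cycles in TRHR-expressing cells.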
# D1 antagonist – antagonists of human D1 dopamine receptor. HEK293 TREx D1 cells, calcium flux, dopamine EC80; stronger effect = lower value. activity change, negative = inhibition, % at 10 µM. actives 3.2% (n = 360,000). P21728; in the data active = activity change below about -30%; note: % is set by controls: 0 for no effect and ±100 for the full control effect
# Target sequence (P21728 whole entry, looked up): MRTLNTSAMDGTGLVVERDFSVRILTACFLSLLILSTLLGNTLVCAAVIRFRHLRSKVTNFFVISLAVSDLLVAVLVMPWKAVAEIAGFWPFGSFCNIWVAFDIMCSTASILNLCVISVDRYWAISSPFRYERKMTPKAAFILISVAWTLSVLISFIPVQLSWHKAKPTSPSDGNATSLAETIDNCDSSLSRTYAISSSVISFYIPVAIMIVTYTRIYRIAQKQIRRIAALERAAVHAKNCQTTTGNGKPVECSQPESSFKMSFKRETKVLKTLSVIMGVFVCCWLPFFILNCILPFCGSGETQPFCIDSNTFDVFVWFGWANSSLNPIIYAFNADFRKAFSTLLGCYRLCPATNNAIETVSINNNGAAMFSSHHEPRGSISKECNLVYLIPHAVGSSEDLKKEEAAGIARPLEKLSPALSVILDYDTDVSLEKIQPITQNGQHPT
#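 Kinetic fluorescence of a calcium dye serves as the read-out. D1-expressing Hek293 Trex cells, induced overnight at 30 C, are exposed to compound for 180 s before an EC80 dopamine addition, then read 180 s further.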
# D1 PAM – human D1 dopamine receptor positive modulation; P21728; HEK293 TREx D1 cells, calcium flux, dopamine EC20 potentiation; potentiation, % at 10 µM; actives 0.036% (n = 360,000); AID 504651; in the data active = potentiation above about 30%; note: 0% is about no effect
# TRHR agonist – agonists of human TRH receptor; P34981; TRHR cells, calcium flux fluo-8, FDSS agonist mode; activation, % at 2 µM; actives 0.18% (n = 360,000); note: 0% is about no effect
#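 In this calcium-flux screen, cells bearing human TRHR are dye-loaded with fluo-8, baselined for 10 cycles, then exposed to library compounds; positive kinetic calcium responses during the agonist phase mark hits, with TRH as control.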
# D1 agonist – agonists of human D1 dopamine receptor; P21728; HEK293 T-REx D1 cells, calcium flux, agonist mode; activation, % at 2 µM; actives 1% (n = 360,000); AID 504660; note: 0% is about no effect
#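 Inducible HEK293 T-REx D1 cells, force-coupled to calcium signalling, were plated at 4000 cells/well with tetracycline and held overnight at 30 C. After no-wash calcium dye loading, compound-evoked calcium rise over 180 s flagged agonists.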
# Numbers without * were called inactive; ! = not active in a repeat. Cut-off read from the data, not from the text of the source, unless noted: active = activation above about 30%; inactive = the rest.
SMILES,TRHR enhancer,D1 antagonist,D1 PAM,TRHR agonist,D1 agonist
O=C(Nc1ccc2c(c1)CCCN2C(=O)c1cccs1)c1cccc(F)c1,-16,-36*,-5,0,6
O=C(CSc1ccc(-c2ccc(F)cc2)nn1)N1CCCc2ccccc21,2,13,1,0,4
Cc1cccc(-c2nc3c4ccccc4nc(N4CCN(c5ccccc5F)CC4)n3n2)c1,-3,-12,-7,0,1
O=C(Nc1ccccc1)Nc1nc(Nc2cc(F)cc(F)c2)nc(NC2CCCC2)n1,1,8,-7,0,2
COCCn1c(=NC(=O)CSCC(=O)N2CCOCC2)sc2ccccc21,1,-46*,-5,0,0
CCOC(=O)Cc1cc(-c2ccccc2)nc2ccc3ccccc3c12,0,-36*,-12,4,10
O=C(Nc1ccc(F)c(Cl)c1)C1CCCN(S(=O)(=O)c2cccc3nsnc23)C1 (centres undefined),-7,-11,2,2,-1
O=C(Cc1ccccc1)NC1(O)C(=O)c2ccccc2C1=O,-21,-35*,-6,0,1
COc1cc(NC(=O)C(Cc2ccccc2)NS(=O)(=O)c2cccc3nsnc23)cc(OC)c1 (centres undefined),-2,-19,-2,-1,-2
O=C(O)CCCN1C(=O)C(=O)/C(=C(/O)c2ccccc2)C1/C=C/c1ccccc1 (centres undefined),20,-31*,-4,0,3
CC(=O)CC1(C)OC(N)=C(C#N)C1(C#N)C#N (centres undefined),9,-30*,4,0,0
O=C(CSc1ncnc2c1cnn2CCO)Nc1cccc(C(F)(F)F)c1,31*,7,-6,0,26
O=C(O)c1ccccc1C(=O)c1cccc2ccccc12,7,-37*,-10,0,0
CCc1cccc(-n2nnc(-c3nc(-c4cccs4)no3)c2N)c1,21,13,-1,1,5
CCN1CCN(c2cc(N3CCc4ccccc4C3)c(F)cc2[N+](=O)[O-])CC1,2,-40*,-9,1,6
O=C(Cn1nc(-c2ccccc2)c2c(c1=O)CCCC2)Nc1ccc(F)c(Cl)c1,-1,18,0,1,9
COc1ccc(C2N(c3ccc(Cl)cc3)C(=O)C3CCCN32)cc1 (centres undefined),5,-38*,0,-1,3
COc1cc(NC(=O)Cc2noc3ccccc23)cc(OC)c1OC,-8,-7,-1,0,2
CC(C)C(=O)NC(C)C(c1cccs1)N1CCN(c2ccccc2)CC1 (centres undefined),7,22,-5,0,-1
Cc1ccc2oc(=O)n(Cc3ccc(OC(C)C)cc3)c2c1,-4,2,-1,-2,4
COc1cc(NC(=O)Cc2c(C(=O)O)c(C)cn2C)cc(OC)c1,6,1,0,0,0
COc1ccc2nc(SCC(=O)Nc3ccc(S(=O)(=O)N4CCCC4)cc3)c(C#N)cc2c1,-1,8,2,2,2
C#CCOCCOCCOCCNc1nc(N2CCN(C(=O)CCCCCCCCCCNC(=O)Cn3cc(CCCCCN)nn3)CC2)nc(N2CCN(C(=O)CCCCCCCCCCNC(=O)[C@H](CO)n3cc(CCCCCN)nn3)CC2)n1,-2,66,14,13,85*
Cc1ccc(N=Cc2c(O)c3ccccc3n(C)c2=O)cc1,-15,5,2,0,-1
O=C(CN1C(=O)COc2ccc(S(=O)(=O)N3CCOCC3)cc21)NCc1ccc(Cl)cc1,-7,-14,1,0,2
SMILES,TRHR enhancer,D1 antagonist,D1 PAM,TRHR agonist,D1 agonist
COc1ccccc1NC(=O)CC(C)n1nc(C)cc1C (centres undefined),-11,-1,3,0,4
CN1CCN(C(=O)CCn2c(=O)c3cccn3c3cccnc32)CC1,-1,-1,-3,0,6
CCOC(=O)c1ccc(NC(=O)CN(C)S(=O)(=O)c2ccc(OC)cc2)cc1,2,-16,0,-1,2
N#CC1=C(N)SC(N)=C(C#N)C1Cc1ccccc1,22,11,-5,4,10
NC1=NC2(CCCCC2)N=C(Nc2ccc(F)cc2F)N1,21,2,-10,0,-1
CCCCNC(=O)c1sc2ncccc2c1-n1cccc1,4,-3,-2,0,0
CN(CC(O)COc1ccc2ccccc2c1)C1CCCCC1 (centres undefined),-7,-3,-8,2,32*
CCC(Sc1nc2ccncc2[nH]1)C(=O)Nc1cc(Cl)ccc1C (centres undefined),4,-44*!,-5,0,6
CCc1nc(-c2cc(S(=O)(=O)N3CCN(c4ccccc4F)CC3)ccc2OC)no1,-3,5,-5,0,7
Cc1cccc(C)c1Nc1c(-c2ccccn2)nc2c(C)cccn12,-2,-48*,-2,0,5
O=C(Nc1cccc([N+](=O)[O-])c1)c1cnccn1,12,-59*,-2,-2,4
Cc1ccc(Oc2nc3ccccn3c(=O)c2/C=C(\C#N)c2nc3ccccc3s2)c(C)c1,12,-22,-5,0,-1
CC(C)CNC(=S)N1CCC(c2nc(-c3ccc(F)cc3)no2)CC1,-6,-34*,-8,0,19
CCc1ccc(NS(=O)(=O)c2ccc3oc(=O)c4ncn(CC)c4c3c2)cc1,0,0,1,0,0
O=[N+]([O-])c1ccccc1S(=O)(=O)N1CCN(S(=O)(=O)c2ccc3c(c2)OCCO3)CC1,0,-31*,-3,0,1
O=C1CC(c2ccc(S(=O)(=O)NC3CC3)cc2)CN1 (centres undefined),-4,-14,-1,1,1
Cc1ccc(NC(=O)COC(=O)CCCC2=NS(=O)(=O)c3ccccc3N2)cc1C,11,-6,8,0,2
CCn1c(=N)c(C(=O)NC2CCCCC2)cc2c(=O)n3cc(C)ccc3nc21,-5,-31*,0,1,2
COc1ccc(NC(=O)c2sc3nc[nH]c(=O)c3c2C)cc1OC,-2,-6,-1,0,2
COc1cc(/C=C2\SC(=S)N(NC(=O)c3ccncc3)C2=O)ccc1O,-2,27,-5,13,22
Cc1ccc2nc(-c3sc4nc(C)ccc4c3N)[nH]c2c1,11,-38*,-5,0,0
COc1ccc(CNC(=O)CSc2ncc3c(n2)-c2cc(Cl)ccc2N(C)S3(=O)=O)cc1,-2,-10,7,0,4

# Source: PubChem BioAssay
